The values below come from PubChem BioAssay (EPA / NIEHS).

Several values for one entry are separate records, joined by “and”; a condition that tells them apart may be missing. Equal entries are not always repeated. Where a structure was tested more than once in an assay, its records may differ in their call. Activity calls are given as the source filed them. How the source made its calls: active means hit-call score of the fitted dose curve at least 0.9, where 1 is the maximum; inactive means score below 0.9.

Broadly, the AC50 is the midpoint of the concentration-response curve, whichever way the signal moves.

Assay [1] in a line: APR_HepG2_CellCycleArrest_24hr: Apredica 24-hour HepG2 Assay for Cell Cycle Arrest (AID 2282905).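 Further: cell cycle arrest scored as ratio of 2N to 4N nuclear DNA content.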 To be noted: imaging, actives raise or lower the signal. An outline of the steps: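 Cell cycle arrest is scored from nuclear DNA content measured by high-content imaging of Hoechst 33342-stained HepG2 cells following 24-hour treatment at ten concentrations up to 200 uM, with DMSO as baseline.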

Assay [2] is described as follows: APR_HepG2_StressKinase_1hr: Apredica 1-hour HepG2 Assay for Stress Kinase (AID 2282906). To be noted: HepG2 stress kinase (phospho-c-Jun) imaging, actives raise or lower the signal. An outline of the steps:
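HepG2 cells dosed 0.39-200 uM (0.5% DMSO) for 1 h, then formaldehyde-fixed. Stress kinase read by phospho-c-Jun immunofluorescence using high-content imaging; bidirectional fit vs DMSO.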

The nature of assay [3]: APR_HepG2_NuclearSize_24hr: Apredica 24-hour HepG2 Assay for Nuclear Size (AID 2282907). To be noted: high-content imaging, actives raise or lower the signal. The method in brief:
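Compounds in DMSO (final 0.5%) were added to human HepG2 hepatoma cells at ten concentrations up to 200 uM for 24 hr. Fixed nuclei were stained with Hoechst 33342, and nuclear diameter was quantified from automated images.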

Assay [4] can be described thus: APR_HepG2_CellLoss_24hr: Apredica 24-hour HepG2 Assay for Cell Loss (AID 2282908).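 On AC50: fit in both directions so a hit may be cell loss or gain.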 To be noted: high-content imaging. An outline of the steps: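 Cell number is quantified by fluorescence imaging of Hoechst 33342-stained nuclei following dosing at 0.39–200 uM in 0.5% DMSO. Curves are fitted in both directions from the DMSO baseline.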
Assay [5] is described as follows: APR_HepG2_MitoticArrest_24hr: Apredica 24-hour HepG2 Assay for Mitotic Arrest (AID 2282910). To be noted: high-content imaging, actives raise or lower the signal. An outline of the steps: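 HepG2 human liver cells were exposed to compounds at 0.39–200 uM (10 concentrations, duplicate) in 0.5% v/v DMSO for 24 hr, then fixed and immunostained for phospho-histone H3 with Hoechst 33342. Mitotic arrest came from HCS fluorescent imaging, fitted bidirectionally against DMSO.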

Assay [6] in a line: APR_HepG2_MitoMembPot_24hr: Apredica 24-hour HepG2 Assay for Mitochondrial Membrane Potential (AID 2282911). To be noted: imaging, actives raise or lower the signal. The method in brief:
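HepG2 human liver cells were exposed 24 hr to compounds at 0.39–200 uM (final DMSO 0.5% v/v) in duplicate. MitoTracker Red CMXRos (250 nM, 30 min) was loaded before formaldehyde fixation; fluorescence was imaged by ArrayScan HCS and fitted bidirectionally versus DMSO.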

The nature of assay [7]: APR_HepG2_MitoMass_24hr: Apredica 24-hour HepG2 Assay for Mitochondrial Mass (AID 2282912). To be noted: high-content imaging, actives raise or lower the signal. The method in brief: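 The liver line HepG2 was dosed in duplicate across a 0.39–200 uM series, with final DMSO held at 0.5% v/v, and harvested at 24 hr. High-content imaging measured mitochondrial dye staining.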

A short description of assay [8]: APR_HepG2_p53Act_24hr: Apredica 24-hour HepG2 Assay for p53 Activation (AID 2282913).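 Further: p53 protein immunofluorescence averaged per cell in HepG2 with Hoechst nuclei.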 The conditions noted are these: high-content imaging, actives raise or lower the signal. An outline of the steps:
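HepG2 cells exposed 24 hr to compounds at 0.39–200 uM (10 concentrations, duplicate), final DMSO 0.5% v/v. After formaldehyde fixation and Triton permeabilization, p53 was immunolabeled (sheep anti-p53, Cy5 secondary) with Hoechst 33342 nuclear counterstain, then imaged by high-content fluorescence microscopy.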

A short description of assay [9]: APR_HepG2_CellCycleArrest_72hr: Apredica 72-hour HepG2 Assay for Cell Cycle Arrest (AID 2282914). To be noted: high-content imaging, actives raise or lower the signal. The method in brief:
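HepG2 cells were exposed to compounds at 0.39–200 uM (0.5% v/v DMSO final, duplicates) for 72 hr, fixed in 3.7% formaldehyde, permeabilized and stained with Hoechst 33342. Nuclear DNA content was quantified by high-content imaging; gain or loss of signal was fitted bidirectionally against DMSO.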

Assay [10] is described as follows: APR_HepG2_CellLoss_72hr: Apredica 72-hour HepG2 Assay for Cell Loss (AID 2282915). The conditions noted are these: high-content imaging. The method in brief: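 HepG2 cells were exposed for 72 hr to compounds at 0.39–200 uM (ten concentrations, duplicate) in 0.5% v/v final DMSO. Nuclei were stained with Hoechst 33342 after 3.7% formaldehyde fixation, imaged at 20x, and counted; fits bidirectional versus DMSO.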

The nature of assay [11]: APR_HepG2_P-H2AX_72hr: Apredica 72-hour HepG2 Assay for H2AX Phosphorylation (AID 2282916).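 Further: phospho-histone H2A.x immunostain intensity per cell marking DNA damage.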 To be noted: imaging, actives raise or lower the signal. An outline of the steps:
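Following 72 hr treatment with 0.39–200 uM compound, HepG2 cells were formaldehyde-fixed, permeabilized and stained for phospho-H2A.x; signal was measured by high-content imaging and fitted bidirectionally against DMSO controls.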

A short description of assay [12]: APR_HepG2_MitoticArrest_72hr: Apredica 72-hour HepG2 Assay for Mitotic Arrest (AID 2282918). To be noted: high-content imaging, actives raise or lower the signal. An outline of the steps: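 HepG2 cells were exposed for 72 hr to compound at 0.39–200 uM (10 concentrations, duplicate) in 0.5% v/v DMSO, fixed in 3.7% formaldehyde, immunostained for phospho-histone H3 with Hoechst 33342 and imaged by high-content fluorescence; bidirectional fits versus DMSO.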

Assay [13] is described as follows: APR_HepG2_MicrotubuleCSK_72hr: Apredica 72-hour HepG2 Assay for Microtubule CSK Stabilty (AID 2282919). To be noted: HepG2 microtubule cytoskeleton, high-content imaging, actives raise or lower the signal. The method in brief: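 HepG2 human liver cells were dosed for 72 h at ten concentrations from 0.39 to 200 uM in duplicate (0.5% v/v DMSO final). Fixed, permeabilized cells were immunostained for alpha-tubulin (Cy5) with a Hoechst counterstain and imaged at 20x.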

Assay [14] in a line: APR_HepG2_P-H2AX_24hr: Apredica 24-hour HepG2 Assay for H2AX Phosphorylation (AID 2282920). The conditions noted are these: high-content imaging, actives raise or lower the signal. The method in brief:
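HepG2 human liver cells were exposed for 24 hr to compounds at 0.39–200 uM in duplicate, with 0.5% v/v DMSO final. Fixed cells were immunostained for phospho-histone H2A.x plus Hoechst 33342, imaged by HCS fluorescence, and fitted bidirectionally against DMSO.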

A short description of assay [15]: APR_HepG2_StressKinase_24hr: Apredica 24-hour HepG2 Assay for Stress Kinase (AID 2282922). The conditions noted are these: HepG2 stress kinase (phospho-c-Jun) imaging, actives raise or lower the signal. The method in brief: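 HepG2 cells exposed 24 hr to compound at 0.39–200 uM (10 concentrations, duplicate), 0.5% v/v DMSO final. Fixed in 3.7% formaldehyde, permeabilized with Triton X-100, immunolabeled for phospho-c-Jun with Hoechst 33342; HCS fluorescence imaging, bidirectional fit versus DMSO.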

Assay [16] is described as follows: APR_HepG2_p53Act_72hr: Apredica 72-hour HepG2 Assay for p53 Activation (AID 2282923).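 Further: average cellular p53 protein immunofluorescence intensity in HepG2 cells.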 The conditions noted are these: high-content imaging, actives raise or lower the signal. The method in brief: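 HepG2 monolayers receive test compounds in duplicate at ten concentrations (0.39 through 200 uM) for 72 hr. They are then formaldehyde-fixed, antibody-labelled for p53, Hoechst-stained and imaged, with activity fitted bidirectionally versus DMSO.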

A short description of assay [17]: APR_HepG2_MitoMass_72hr: Apredica 72-hour HepG2 Assay for Mitochondrial Mass (AID 2282924).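 Further: MitoTracker Red CMXRos stain intensity per cell imaged as mitochondrial mass.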 To be noted: high-content imaging, actives raise or lower the signal. The method in brief: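 HepG2 cells were exposed for 72 hr to compounds at 0.39–200 uM (ten concentrations, duplicate, 0.5% v/v DMSO final). Live cells were stained with 250 nM MitoTracker Red CMXRos for 30 min, then fixed in 3.7% formaldehyde and imaged by HCS fluorescence.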

Assay [18] is described as follows: APR_HepG2_MicrotubuleCSK_24hr: Apredica 24-hour HepG2 Assay for Microtubule CSK Stabilty (AID 2282909). To be noted: HepG2 microtubule cytoskeleton imaging, actives raise or lower the signal. The method in brief:
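Steps: dose HepG2 for 24 h (0.39–200 uM, 0.5% DMSO); fix 30 min in 3.7% formaldehyde at room temperature; permeabilize; stain alpha-tubulin 60 min; image microtubule cytoskeleton at 20x. Signal change fitted in both directions relative to DMSO.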

The nature of assay [19]: APR_HepG2_StressKinase_72hr: Apredica 72-hour HepG2 Assay for Stress Kinase (AID 2282921). To be noted: HepG2 stress kinase (phospho-c-Jun) imaging, actives raise or lower the signal. The method in brief:
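Fluorescence intensity of Cy3-tagged anti-phospho-c-Jun antibody, quantified per cell from Hoechst-defined nuclei across six images per well, served as the read-out following 72 h exposure (0.39–200 uM, 0.5% v/v DMSO).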

Assay [20] in a line: APR_HepG2_MitoMembPot_72hr: Apredica 72-hour HepG2 Assay for Mitochondrial Membrane Potential (AID 2282917). To be noted: imaging, actives raise or lower the signal. The method in brief:
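HepG2 cells exposed 72 h to compounds at 0.39–200 uM (0.5% v/v DMSO, duplicates); MitoTracker Red CMXRos 250 nM loaded 30 min before 3.7% formaldehyde fixation, imaged by HCS fluorescence. Bidirectional fit versus DMSO.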

For `CC(C)(c1ccc(O)cc1)c1ccc(O)cc1`, the compound was classed as inactive in assay [1], in [2], in assay [3], in assay [4], in assay [5] and in [6]. For the same compound, the compound was classed as inactive in assay [7], in assay [8], in assay [9], in assay [11], in assay [12] and in assay [13]. For the same compound, the compound was classed as inactive in assay [14], in [15], in assay [16] and in assay [17]. For the same compound, the AC50 is 106 µM (active) and 107 µM (active) and 100 µM (active) in assay [4]; 12.7 µM (active) and 30.5 µM (active) and 101 µM (active) in [6]; 109 µM (active) and 122 µM (active) in assay [7]; 109 µM (active) [middle of 4 runs] in [10]; 114 µM (active) and 105 µM (active) in assay [11]; 170 µM (active) and 110 µM (active) in assay [14]. In addition, the AC50 in [17] was 122 µM (active).
Take `COC(=O)c1ccccc1S(=O)(=O)NC(=O)Nc1nc(OC(F)F)cc(OC(F)F)n1`: the call in [1], in assay [2], in [3], in [4], in assay [18] and in [5] was inactive. The call in [6], in assay [7], in assay [8], in [9], in assay [11] and in assay [12] was inactive. Further, the result in [13], in assay [14], in assay [19], in assay [15], in assay [16] and in assay [17] was inactive.
`c1ccc(Nc2ccccc2)cc1`: the call in assay [1], in [2], in assay [3], in [4], in assay [18] and in [5] was inactive. Moreover, the compound was classed as inactive in assay [6], in [7], in [8], in assay [9], in assay [11] and in assay [12]. For the same compound, the compound was classed as inactive in assay [13], in assay [14], in [19], in assay [15], in [16] and in [17].
As to `CCN(Cc1c(F)cccc1Cl)c1c([N+](=O)[O-])cc(C(F)(F)F)cc1[N+](=O)[O-]`, the call in [1], in assay [2], in assay [3], in assay [4], in [18] and in [5] was inactive. The result in assay [6], in [7], in assay [8], in assay [9], in assay [11] and in [12] was inactive. Moreover, the compound was called inactive in [14], in assay [15], in assay [16] and in assay [17]. Further, the AC50 in [13] was 34.6 µM (active).
Consider `CCCCOC(=O)C(C)Oc1ccc(Oc2ccc(C(F)(F)F)cn2)cc1` (configuration not stated), for which the call in assay [1], in [2], in [3], in assay [4], in [18] and in assay [5] was inactive. In addition, the compound was called inactive in assay [6], in assay [7], in assay [8], in assay [9], in [11] and in assay [12]. The compound was classed as inactive in assay [13], in assay [14], in assay [15], in [16] and in assay [17]. Moreover, the AC50 in [20] is 34.9 µM (active).
`c1ccc2[nH]c(-c3cscn3)nc2c1`: the outcome in assay [1], in assay [2], in assay [3], in [4], in assay [18] and in assay [5] was inactive. For the same compound, the compound was classed as inactive in assay [6], in [7], in assay [9], in assay [10], in assay [11] and in [12]. In addition, the compound was classed as inactive in assay [13], in assay [14], in assay [15] and in [17].
For the compound `CCCCOCCOCCOCc1cc2c(cc1CCC)OCO2`, the call in assay [1], in assay [2], in [3], in [4], in [5] and in assay [6] was inactive. In addition, the result in assay [7], in assay [11], in assay [20], in [12], in [14] and in [15] was inactive. Also, the result in assay [17] was inactive. In addition, the AC50 in assay [18] was 70 µM (active); in [9] it was 45 µM (active); in [10], 85.8 µM (active); in assay [13] it was 78.1 µM (active).
